One sequence from article PMC7862700, “An all-to-all approach to the identification of sequence-specific readers for epigenetic DNA modifications on cytosine” can be followed below.

What all share (test): DAPPL (digital affinity profiling via proximity ligation, sequencing); 10 mM Tris-HCl pH 7.5, 50 mM NaCl, 1 mM DTT, 4% glycerol, room temperature, 30 min; GST-TFs on glutathione beads, 16-mer random dsDNA library, 0.1% formaldehyde crosslink after washing; high values mean tight binding
Assay [1] has as its target T1, FEV (Homo sapiens, UniProt Q99581 1-238).
T1 sequence: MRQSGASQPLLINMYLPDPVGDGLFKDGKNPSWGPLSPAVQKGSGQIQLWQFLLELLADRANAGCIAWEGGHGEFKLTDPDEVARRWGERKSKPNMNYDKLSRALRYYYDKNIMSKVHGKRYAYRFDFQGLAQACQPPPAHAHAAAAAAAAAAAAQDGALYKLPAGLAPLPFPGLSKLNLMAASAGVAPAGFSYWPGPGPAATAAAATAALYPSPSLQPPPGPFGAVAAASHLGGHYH
Conditions: protein: recombinant; tags: N-terminal GST; dsDNA, one strand shown. In outline: (§1)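 Yeast served to express human transcription factors as GST fusions, which were then captured on glutathione beads and labelled with DNA barcodes. Pooled with a tag-only sample, they were incubated with 200 nmole of a 16-mer random double-stranded DNA library for 30 min at room temperature in Tris/NaCl/DTT/glycerol buffer, washed, crosslinked with 0.1% formaldehyde, ligated by proximity, amplified by PCR and sequenced. Dividing each hexamer's read frequency for a factor by its frequency for the tag-only sample gives the binding signal.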

The target in assay [2] is ETV5 (Homo sapiens, UniProt P41161 1-510). Conditions: protein: recombinant; tags: N-terminal GST; dsDNA, one strand shown. In outline: as §1
In assay [3] the target is HSF1 (Homo sapiens, UniProt Q00613 1-529). Conditions: protein: recombinant; tags: N-terminal GST; chain copies: 3; dsDNA, one strand shown. In a few lines: as §1
Assay [4] has as its target T2, SPIC (Homo sapiens, UniProt Q8N5J4 1-248).
T2 sequence: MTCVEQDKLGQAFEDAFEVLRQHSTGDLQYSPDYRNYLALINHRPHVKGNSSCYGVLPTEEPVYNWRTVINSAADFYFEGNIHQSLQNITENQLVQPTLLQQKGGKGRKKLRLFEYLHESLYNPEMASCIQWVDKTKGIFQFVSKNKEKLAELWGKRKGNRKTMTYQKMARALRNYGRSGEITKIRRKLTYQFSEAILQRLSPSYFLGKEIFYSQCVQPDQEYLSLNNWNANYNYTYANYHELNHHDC
Conditions: protein: recombinant; tags: N-terminal GST; dsDNA, one strand shown. In outline: as §1

For assay [5], the target named is ELF4 (Homo sapiens, UniProt Q99607 1-663). Particulars: protein: recombinant; tags: N-terminal GST; dsDNA, one strand shown. In outline: as §1
Assay [6] has as its target T3, ELK4 (Homo sapiens, UniProt P28324-2 1-405).
T3 sequence: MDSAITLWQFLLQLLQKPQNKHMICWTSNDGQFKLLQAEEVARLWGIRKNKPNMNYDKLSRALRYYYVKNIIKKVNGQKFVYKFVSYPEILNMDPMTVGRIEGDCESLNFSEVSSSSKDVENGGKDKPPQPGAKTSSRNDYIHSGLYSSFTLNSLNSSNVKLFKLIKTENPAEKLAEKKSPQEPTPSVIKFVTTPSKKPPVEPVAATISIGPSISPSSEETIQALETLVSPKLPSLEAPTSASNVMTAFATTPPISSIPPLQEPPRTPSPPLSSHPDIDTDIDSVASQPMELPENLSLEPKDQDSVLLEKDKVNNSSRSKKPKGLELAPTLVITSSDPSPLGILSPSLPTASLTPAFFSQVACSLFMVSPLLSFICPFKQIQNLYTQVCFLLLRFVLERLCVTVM
Conditions: protein: recombinant; tags: N-terminal GST; dsDNA, one strand shown. In a few lines: as §1

Assay [7] has as its target T4, ETV2 (Homo sapiens, UniProt O00321 1-342).
T4 sequence: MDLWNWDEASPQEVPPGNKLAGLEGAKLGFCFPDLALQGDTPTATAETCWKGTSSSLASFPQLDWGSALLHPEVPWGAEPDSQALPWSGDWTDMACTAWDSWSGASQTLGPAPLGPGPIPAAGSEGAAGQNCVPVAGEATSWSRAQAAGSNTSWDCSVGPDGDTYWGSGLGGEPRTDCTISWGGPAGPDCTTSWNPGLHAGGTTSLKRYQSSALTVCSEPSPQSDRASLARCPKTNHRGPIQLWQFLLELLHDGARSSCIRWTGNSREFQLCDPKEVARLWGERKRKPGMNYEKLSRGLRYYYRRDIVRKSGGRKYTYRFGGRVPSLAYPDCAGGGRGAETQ
Conditions: protein: recombinant; tags: N-terminal GST; dsDNA, one strand shown. In a few lines: as §1

Assay [8] addresses T5, ELF3 (Homo sapiens, UniProt P78545 1-371).
T5 sequence: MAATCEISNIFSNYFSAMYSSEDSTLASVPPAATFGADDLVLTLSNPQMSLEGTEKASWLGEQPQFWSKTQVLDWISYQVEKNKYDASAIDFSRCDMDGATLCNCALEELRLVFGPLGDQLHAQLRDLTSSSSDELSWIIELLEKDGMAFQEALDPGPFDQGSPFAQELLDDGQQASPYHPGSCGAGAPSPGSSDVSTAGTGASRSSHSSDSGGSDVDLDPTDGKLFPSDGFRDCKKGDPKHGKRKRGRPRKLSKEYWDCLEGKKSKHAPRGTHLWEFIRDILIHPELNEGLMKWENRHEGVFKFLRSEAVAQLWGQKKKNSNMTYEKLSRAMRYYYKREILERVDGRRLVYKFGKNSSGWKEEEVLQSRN
Particulars: protein: recombinant; tags: N-terminal GST; dsDNA, one strand shown. In a few lines: as §1

The target of assay [9] is CRX (Homo sapiens, UniProt O43186 1-299). Particulars: protein: recombinant; tags: N-terminal GST; dsDNA, one strand shown. In a few lines: as §1
Assay [10] addresses ETV1 (Homo sapiens, UniProt P50549 1-477). Conditions: protein: recombinant; tags: N-terminal GST; dsDNA, one strand shown. In a few lines: as §1
The target in assay [11] is T6, ERF (Homo sapiens, UniProt P50548 1-548).
T6 sequence: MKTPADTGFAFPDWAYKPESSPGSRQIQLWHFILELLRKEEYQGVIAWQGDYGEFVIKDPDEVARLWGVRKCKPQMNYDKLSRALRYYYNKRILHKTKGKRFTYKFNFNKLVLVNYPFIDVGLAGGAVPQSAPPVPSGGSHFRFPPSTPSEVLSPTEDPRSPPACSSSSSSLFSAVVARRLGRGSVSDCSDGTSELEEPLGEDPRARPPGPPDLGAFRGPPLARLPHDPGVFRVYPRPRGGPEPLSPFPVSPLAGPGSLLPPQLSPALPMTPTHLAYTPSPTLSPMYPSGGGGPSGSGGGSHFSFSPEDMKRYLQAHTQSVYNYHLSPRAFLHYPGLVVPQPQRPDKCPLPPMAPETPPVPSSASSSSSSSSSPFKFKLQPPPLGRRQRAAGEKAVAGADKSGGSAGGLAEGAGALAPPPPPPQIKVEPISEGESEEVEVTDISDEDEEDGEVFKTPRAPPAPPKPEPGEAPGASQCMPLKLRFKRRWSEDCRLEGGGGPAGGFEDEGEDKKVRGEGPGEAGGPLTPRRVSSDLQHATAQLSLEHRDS
Conditions: protein: recombinant; tags: N-terminal GST; dsDNA, one strand shown. In a few lines:
as §1

Assay [12] has as its target T7, ETV3L (Homo sapiens, UniProt Q6ZN32 1-361).
T7 sequence: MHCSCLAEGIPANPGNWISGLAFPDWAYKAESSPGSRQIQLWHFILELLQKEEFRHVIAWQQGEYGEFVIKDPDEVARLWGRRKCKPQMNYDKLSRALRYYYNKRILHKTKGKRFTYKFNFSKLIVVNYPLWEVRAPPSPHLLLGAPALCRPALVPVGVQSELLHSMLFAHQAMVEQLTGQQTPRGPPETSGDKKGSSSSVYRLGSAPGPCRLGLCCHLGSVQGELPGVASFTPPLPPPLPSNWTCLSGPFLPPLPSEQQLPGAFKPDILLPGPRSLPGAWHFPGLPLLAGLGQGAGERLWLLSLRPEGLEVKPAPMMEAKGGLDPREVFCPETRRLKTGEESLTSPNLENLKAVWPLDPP
Conditions: protein: recombinant; tags: N-terminal GST; dsDNA, one strand shown. In outline: as §1

For assay [13], the target named is T8, ETS2 (Homo sapiens, UniProt P15036 1-469).
T8 sequence: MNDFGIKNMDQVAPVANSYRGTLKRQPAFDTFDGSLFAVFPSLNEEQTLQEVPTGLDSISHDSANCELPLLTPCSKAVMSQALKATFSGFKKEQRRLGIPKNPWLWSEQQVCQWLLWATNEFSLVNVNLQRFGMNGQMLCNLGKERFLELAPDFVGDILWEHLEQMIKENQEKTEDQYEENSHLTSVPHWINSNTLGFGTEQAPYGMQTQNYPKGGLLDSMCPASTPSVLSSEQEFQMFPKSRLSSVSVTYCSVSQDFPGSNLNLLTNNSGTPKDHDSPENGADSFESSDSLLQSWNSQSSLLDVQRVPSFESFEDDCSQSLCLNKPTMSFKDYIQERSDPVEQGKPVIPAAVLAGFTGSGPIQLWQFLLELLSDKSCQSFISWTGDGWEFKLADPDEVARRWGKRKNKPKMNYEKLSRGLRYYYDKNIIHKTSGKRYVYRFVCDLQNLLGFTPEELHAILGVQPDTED
Particulars: protein: recombinant; tags: N-terminal GST; dsDNA, one strand shown. In outline: as §1

Assay [14] deals with T9, SPDEF (Homo sapiens, UniProt O95238 1-335).
T9 sequence: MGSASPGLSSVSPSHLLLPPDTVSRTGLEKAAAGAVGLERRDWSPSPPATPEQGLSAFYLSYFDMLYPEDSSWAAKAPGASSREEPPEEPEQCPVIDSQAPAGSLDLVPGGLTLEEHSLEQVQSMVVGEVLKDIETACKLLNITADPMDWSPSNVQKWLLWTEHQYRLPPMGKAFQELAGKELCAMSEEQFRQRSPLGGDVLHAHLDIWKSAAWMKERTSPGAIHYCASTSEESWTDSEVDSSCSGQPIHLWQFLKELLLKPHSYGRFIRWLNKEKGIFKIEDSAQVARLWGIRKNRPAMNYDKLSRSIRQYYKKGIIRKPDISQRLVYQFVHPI
Particulars: protein: recombinant; tags: N-terminal GST; dsDNA, one strand shown. In a few lines:
as §1

For assay [15], the target named is T10, ETV7 (Homo sapiens, UniProt Q9Y603 1-341).
T10 sequence: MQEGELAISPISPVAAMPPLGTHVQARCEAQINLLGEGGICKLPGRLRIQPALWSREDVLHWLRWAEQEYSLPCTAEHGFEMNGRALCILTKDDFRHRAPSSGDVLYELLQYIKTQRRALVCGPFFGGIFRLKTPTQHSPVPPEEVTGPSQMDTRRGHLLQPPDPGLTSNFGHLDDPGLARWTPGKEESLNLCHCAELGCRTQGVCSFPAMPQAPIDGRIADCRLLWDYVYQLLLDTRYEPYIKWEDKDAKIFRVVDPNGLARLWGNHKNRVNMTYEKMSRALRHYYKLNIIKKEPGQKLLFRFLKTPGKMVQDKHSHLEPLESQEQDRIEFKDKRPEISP
Particulars: protein: recombinant; tags: N-terminal GST; dsDNA, one strand shown. In outline: as §1

Assay [16] addresses T11, ELF5 (Homo sapiens, UniProt Q9UKW6-2 1-255).
T11 sequence: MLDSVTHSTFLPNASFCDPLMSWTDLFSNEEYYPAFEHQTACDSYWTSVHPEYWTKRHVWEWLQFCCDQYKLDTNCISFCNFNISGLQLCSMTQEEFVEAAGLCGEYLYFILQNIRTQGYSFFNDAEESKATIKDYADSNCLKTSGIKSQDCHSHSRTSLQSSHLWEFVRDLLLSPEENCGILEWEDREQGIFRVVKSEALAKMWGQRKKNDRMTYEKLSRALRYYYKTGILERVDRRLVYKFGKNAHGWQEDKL
Conditions: protein: recombinant; tags: N-terminal GST; dsDNA, one strand shown. In a few lines: as §1

The target of assay [17] is T12, ETV3 (Homo sapiens, UniProt P41162-2 1-143).
T12 sequence: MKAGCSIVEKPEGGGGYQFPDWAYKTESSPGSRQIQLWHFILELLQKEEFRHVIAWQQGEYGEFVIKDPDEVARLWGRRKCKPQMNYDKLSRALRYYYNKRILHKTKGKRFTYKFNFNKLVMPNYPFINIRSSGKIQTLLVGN
Particulars: protein: recombinant; tags: N-terminal GST; dsDNA, one strand shown. In a few lines: as §1

Assay [18] concerns the target ETV6 (Homo sapiens, UniProt P41212 1-452). Conditions: protein: recombinant; tags: N-terminal GST; dsDNA, one strand shown. In outline: as §1

Sequence of CRX (O43186 whole entry): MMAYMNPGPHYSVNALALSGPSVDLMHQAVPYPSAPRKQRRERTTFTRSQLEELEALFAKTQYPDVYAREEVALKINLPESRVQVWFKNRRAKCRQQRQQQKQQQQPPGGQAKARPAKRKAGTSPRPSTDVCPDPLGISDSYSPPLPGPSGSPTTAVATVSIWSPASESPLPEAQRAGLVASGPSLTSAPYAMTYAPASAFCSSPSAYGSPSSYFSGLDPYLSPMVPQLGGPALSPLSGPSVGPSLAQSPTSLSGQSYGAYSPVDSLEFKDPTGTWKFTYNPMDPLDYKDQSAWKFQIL
Sequence of ETV1 (P50549 whole entry): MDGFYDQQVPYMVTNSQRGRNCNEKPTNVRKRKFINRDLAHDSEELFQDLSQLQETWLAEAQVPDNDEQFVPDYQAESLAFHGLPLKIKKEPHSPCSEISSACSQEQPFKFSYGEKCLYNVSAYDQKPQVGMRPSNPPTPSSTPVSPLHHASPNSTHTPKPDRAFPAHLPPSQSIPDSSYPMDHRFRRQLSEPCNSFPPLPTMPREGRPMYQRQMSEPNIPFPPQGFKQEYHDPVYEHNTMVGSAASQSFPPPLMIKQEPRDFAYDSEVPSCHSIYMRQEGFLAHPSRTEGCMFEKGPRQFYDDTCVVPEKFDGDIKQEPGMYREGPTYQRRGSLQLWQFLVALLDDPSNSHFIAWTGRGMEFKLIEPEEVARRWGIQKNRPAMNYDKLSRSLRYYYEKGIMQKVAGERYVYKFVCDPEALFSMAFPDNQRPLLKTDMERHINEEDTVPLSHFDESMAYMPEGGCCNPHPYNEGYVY
Sequence of ETV5 (P41161 whole entry): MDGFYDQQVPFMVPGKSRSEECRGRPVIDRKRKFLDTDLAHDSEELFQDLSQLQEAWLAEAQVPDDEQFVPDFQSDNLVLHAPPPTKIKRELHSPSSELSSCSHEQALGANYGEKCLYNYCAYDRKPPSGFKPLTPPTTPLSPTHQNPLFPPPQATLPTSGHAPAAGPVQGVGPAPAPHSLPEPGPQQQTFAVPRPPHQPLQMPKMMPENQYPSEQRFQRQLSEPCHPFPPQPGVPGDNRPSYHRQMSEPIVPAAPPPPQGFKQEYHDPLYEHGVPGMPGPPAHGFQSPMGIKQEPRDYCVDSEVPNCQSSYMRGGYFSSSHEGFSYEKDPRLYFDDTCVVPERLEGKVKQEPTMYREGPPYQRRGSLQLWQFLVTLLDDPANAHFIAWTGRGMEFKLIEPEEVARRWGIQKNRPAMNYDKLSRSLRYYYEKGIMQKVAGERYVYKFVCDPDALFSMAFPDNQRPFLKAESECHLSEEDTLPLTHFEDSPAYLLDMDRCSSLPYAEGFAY
Sequence of ETV6 (P41212 whole entry): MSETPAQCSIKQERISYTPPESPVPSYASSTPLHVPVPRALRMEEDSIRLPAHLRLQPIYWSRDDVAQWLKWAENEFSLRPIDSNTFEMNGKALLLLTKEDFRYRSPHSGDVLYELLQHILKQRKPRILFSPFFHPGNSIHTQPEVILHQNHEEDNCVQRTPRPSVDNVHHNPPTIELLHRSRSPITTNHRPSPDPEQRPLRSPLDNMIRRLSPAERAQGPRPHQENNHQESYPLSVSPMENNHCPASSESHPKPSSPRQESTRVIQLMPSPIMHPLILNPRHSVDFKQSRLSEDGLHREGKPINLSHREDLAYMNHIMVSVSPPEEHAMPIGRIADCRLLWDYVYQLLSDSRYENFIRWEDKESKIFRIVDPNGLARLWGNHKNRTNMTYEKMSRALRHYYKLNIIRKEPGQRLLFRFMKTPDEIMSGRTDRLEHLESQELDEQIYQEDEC
Sequence of HSF1 (Q00613 whole entry): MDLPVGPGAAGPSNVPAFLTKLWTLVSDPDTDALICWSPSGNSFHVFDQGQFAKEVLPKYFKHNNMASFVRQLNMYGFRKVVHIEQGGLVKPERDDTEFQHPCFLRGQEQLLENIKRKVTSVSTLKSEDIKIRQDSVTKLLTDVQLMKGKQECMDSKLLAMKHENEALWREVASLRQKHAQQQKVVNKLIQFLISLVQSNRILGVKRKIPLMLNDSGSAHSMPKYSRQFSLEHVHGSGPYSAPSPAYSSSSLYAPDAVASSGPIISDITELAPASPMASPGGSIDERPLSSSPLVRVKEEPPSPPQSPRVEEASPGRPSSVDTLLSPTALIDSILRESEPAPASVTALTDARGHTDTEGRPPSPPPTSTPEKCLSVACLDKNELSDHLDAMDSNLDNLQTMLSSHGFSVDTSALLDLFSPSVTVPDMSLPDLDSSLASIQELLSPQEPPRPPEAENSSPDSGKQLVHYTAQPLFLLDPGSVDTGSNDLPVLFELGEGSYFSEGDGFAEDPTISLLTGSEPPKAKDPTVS
Sequence of ELF4 (Q99607 whole entry): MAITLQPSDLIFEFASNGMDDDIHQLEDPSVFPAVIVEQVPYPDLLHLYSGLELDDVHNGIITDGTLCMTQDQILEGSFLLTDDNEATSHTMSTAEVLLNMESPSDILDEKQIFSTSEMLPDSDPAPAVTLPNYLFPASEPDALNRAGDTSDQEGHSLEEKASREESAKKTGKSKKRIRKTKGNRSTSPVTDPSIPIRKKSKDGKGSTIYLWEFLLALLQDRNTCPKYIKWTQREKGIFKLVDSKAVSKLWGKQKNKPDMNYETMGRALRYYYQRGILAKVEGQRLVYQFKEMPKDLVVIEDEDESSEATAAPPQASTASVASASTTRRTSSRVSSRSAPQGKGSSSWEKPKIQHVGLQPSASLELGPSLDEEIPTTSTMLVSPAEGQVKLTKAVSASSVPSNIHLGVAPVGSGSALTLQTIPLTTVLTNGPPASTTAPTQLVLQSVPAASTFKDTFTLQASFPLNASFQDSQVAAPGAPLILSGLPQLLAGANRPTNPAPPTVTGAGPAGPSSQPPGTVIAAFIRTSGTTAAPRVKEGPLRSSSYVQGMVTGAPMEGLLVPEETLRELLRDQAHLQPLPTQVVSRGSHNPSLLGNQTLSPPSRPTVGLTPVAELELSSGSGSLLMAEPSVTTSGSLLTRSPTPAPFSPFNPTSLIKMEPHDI

In the case of ATAACC, the binding signal is 1.22 fold enrichment (6-mer frequency, TF over GST control) in [1]; 1.21 fold enrichment (6-mer frequency, TF over GST control) in assay [2]; 1.09 fold enrichment (6-mer frequency, TF over GST control) in assay [3]; 1.05 fold enrichment (6-mer frequency, TF over GST control) in assay [4]; 1.23 fold enrichment (6-mer frequency, TF over GST control) in [5]; 1.18 fold enrichment (6-mer frequency, TF over GST control) in assay [6]. The binding signal in [7] is 1.05 fold enrichment (6-mer frequency, TF over GST control); in assay [8], 1.21 fold enrichment (6-mer frequency, TF over GST control); in assay [9], 1.27 fold enrichment (6-mer frequency, TF over GST control); in assay [10], 1.1 fold enrichment (6-mer frequency, TF over GST control); in assay [11], 1.08 fold enrichment (6-mer frequency, TF over GST control); in assay [12], 1.18 fold enrichment (6-mer frequency, TF over GST control). Also, the binding signal in assay [13] is 1.21 fold enrichment (6-mer frequency, TF over GST control); in assay [14] it was 1.22 fold enrichment (6-mer frequency, TF over GST control); in [15], 1.25 fold enrichment (6-mer frequency, TF over GST control); in assay [16], 1.16 fold enrichment (6-mer frequency, TF over GST control); in [17], 1.15 fold enrichment (6-mer frequency, TF over GST control); in [18], 1.17 fold enrichment (6-mer frequency, TF over GST control).
